Assay results taken from PubChem BioAssay (NCATS).
Results filed as inconclusive are left out. Unmarked numbers belong to inactive results. The call rests on the fitted dose curve; in most records, active means well fitted inhibition curve with a large enough effect; inconclusive means small, poorly fitted or top-dose-only effect; inactive means no such curve, though single readings can be large or run the other way.

Target: Retinaldehyde dehydrogenase 3 (Homo sapiens) (UniProt P47895)
Experiment: qHTS for Inhibitors of the Aldehyde Dehydrogenase Family (ALDH1A3) Primary screen (AID 2061315);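 further: plate controls were DMSO vehicle for no effect and reference inhibitor for full effect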
Settings: ALDH inhibition qHTS; series mostly up to 56 µM; activity change, negative = inhibition: at the top concentration

Structure (SMILES)	activity change, negative = inhibition
CC(C)(F)CC(NC(c1ccc(-c2ccc(S(C)(=O)=O)cc2)cc1)C(F)(F)F)C(=O)NC1(C#N)CC1 (stereo not given)	12.5%
Oc1ccc(-c2cnc3ccc(NCc4ccco4)nn23)cc1	17.7%
COc1cc2c(cc1OC)-c1[nH]nc(Nc3cccc(F)c3)c1C2	20.4%
CC[C@H]1CN(c2nc(N)c(C(N)=O)nc2Cl)CCN1C1CCN(Cc2ccc(Cl)cc2)CC1	-13.8%
CC(C)(F)C[C@@H](N[C@@H](c1ccc(-c2ccc(S(C)(=O)=O)cc2)cc1)C(F)(F)F)C(=O)NC1(C#N)CC1	1.19%
CCOc1ccc(C(Nc2ccccn2)c2ccc3ccc(C)nc3c2O)cc1C (stereo not given)	21.8%
Cc1ccccc1C(=O)Nc1ccc(C(=O)N2CCCC(N(C)C)c3ccccc32)cc1 (stereo not given)	4.4%
COc1cc2nc(C3CC3)nc(N3CCN(c4ccccc4OC)CC3)c2cc1OC	9.43%
Cc1ccc(NC(=O)C(C)C)cc1C1CCN(Cc2ccc(Oc3ccc(F)c(F)c3)cc2)CC1	8.31%
O=C1CC2(CCCC2)[C@H](O)C(=O)N1CCCCN1CCN(c2ncccn2)CC1	-9.29%
Cc1c(NC(=O)N2CCOCC2)ccc2c1c1ccccc1n2C(C)C	-7.92%
Cc1ccc(-c2c(-c3nn(C)c4ncnc(N5CC[C@H](N6CCCCC6)C5)c34)cnn2C)cc1	-3.5%
CCOC(=O)c1ccc(NC2CCCCC2)c(N)c1	-9.28%
Cc1oc2nc3c(c(NC(=O)CN4CCCC4=O)c2c1C)CCCC3	22.3%
CC(C)c1c(NC(=O)Nc2ccc(Cl)cc2)c(=O)n(-c2ccccc2)n1C	-13%
CN[C@@H]1[C@@H](O)[C@@H](O[C@@H]2[C@@H](O)[C@H](O[C@H]3O[C@H](CN)[C@@H](O)[C@H](O)[C@H]3O)[C@@H](N)C[C@H]2NC(=O)[C@@H](O)CN)OC[C@]1(C)O	-15.5%
COC(=O)CCc1ccc(OCC(O)CNC(C)C)cc1 (stereo not given)	0.927%
CCOc1ccc(NC(=S)N2CCC(C(O)(c3ccccc3)c3ccccc3)CC2)cc1	12.5%
COc1cccc(-n2nc(C(=O)O)cc2-c2ccc(C3CCCCC3)c(Cl)c2)c1	16.3%
O=C1C(Cc2ccc(O)cc2)N2C(=O)CCN(C(=O)NCc3ccccc3)C2CN1Cc1cccc2ccccc12 (stereo not given)	-6.06%
CCC[C@@]1(CCc2ccccc2)CC(O)=C([C@H](CC)c2cccc(NS(=O)(=O)c3ccc(C(F)(F)F)cn3)c2)C(=O)O1	4.19%
NS(=O)(=O)c1ccc(N2N=C(c3ccccc3)CC2c2ccccc2)cc1 (stereo not given)	-5.1%
Fc1ccc2c(CCNCc3cccc(OCC(F)(F)C(F)F)c3)c[nH]c2c1	10.2%
CC(C)(C)c1cc(Br)cc([C@H](CC(=O)O)NC(=O)CNC(=O)c2cc(O)cc(NC3=NCC(O)CN3)c2)c1 (stereo not given in full)	-2.16%
CN(C)CCn1cc(-c2ccc(F)cc2)c(-n2cccc2)n1	-2.63%
